CYP2C9 activ = CYP2C9 (human) activation. recombinant CYP2C9, luciferin-H conversion, luminescence; stronger effect = higher value; factor 1 = untreated enzyme, 0 = blocked. activation factor at 5 µM. hit rate 1.4% among 96,000;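 active = activation factor of 2 or more for CYP2C9 at a 5 µM dose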;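 note: 0 = sulfaphenazole-blocked wells and 1 = vehicle-only wells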
E-sel TNF inh = TNF alpha driven E-selectin expression inhibition; HUVEC TNFa-induced E-selectin immunofluorescence, high content; hit rate 0.71% among 120,000; inhibition, % at 2 µM;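 active = inhibition above the batch mean plus 3 SD, and confirmed as a hit on visual image review, cut at about 43% in these data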;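 note: 0% = TNF-stimulated DMSO wells and 100% = unstimulated control wells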
CYP2C19 act = increases human CYP2C19 enzyme activity. P33261. recombinant CYP2C19, luciferin-H EGE luminescence; stronger effect = higher value; 0 = fully inhibited enzyme, 1 = untreated enzyme. activation factor at 5 µM. 96,000 tested, under 10 active;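 active = activation factor of at least 2 at 5 µM in the primary screen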;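 note: 0 = wells with 2.5 mM tranylcypromine and 1 = vehicle-only wells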
Target sequence (P33261 whole entry, looked up): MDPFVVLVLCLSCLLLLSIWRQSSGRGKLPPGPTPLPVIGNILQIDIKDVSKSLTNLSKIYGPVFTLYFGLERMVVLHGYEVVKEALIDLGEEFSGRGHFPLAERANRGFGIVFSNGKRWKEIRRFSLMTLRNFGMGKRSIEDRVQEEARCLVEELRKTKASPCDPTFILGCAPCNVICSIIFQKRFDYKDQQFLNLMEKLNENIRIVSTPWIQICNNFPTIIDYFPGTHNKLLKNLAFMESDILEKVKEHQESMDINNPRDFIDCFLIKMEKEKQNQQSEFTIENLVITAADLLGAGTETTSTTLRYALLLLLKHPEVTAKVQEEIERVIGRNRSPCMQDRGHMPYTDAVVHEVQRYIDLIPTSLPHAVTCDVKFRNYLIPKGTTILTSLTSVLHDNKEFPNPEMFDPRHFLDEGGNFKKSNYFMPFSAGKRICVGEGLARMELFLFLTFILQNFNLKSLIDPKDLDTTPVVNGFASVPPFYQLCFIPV
F-actin modifier = alters cytoskeleton assembly in HUVEC cells; HUVEC TNFa F-actin phalloidin imaging, high content; inhibition, % at 2 µM; hit rate 0.18% among 91,000;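 active = inhibition above the batch mean plus 3 SD and confirmed as a hit by visual image inspection, cut at about 30% in these data, passing the limit was not always enough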
CYP2C9 inh = inhibitors of human CYP2C9 | hit rate 20% among 96,000 | inhibition, % at 5 µM | CYP2C9 Supersomes, luciferin-H conversion, luminescence | P11712;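 active = blocking of liver enzyme CYP2C9 beyond about 50% at 5 µM, limit read from the data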
CYP2C19 inh = human CYP2C19 inhibition; hit rate 21% among 96,000; CYP2C19 Supersomes, luciferin-H EGE luminescence, 30 min; inhibition, % at 5 µM;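 active = CYP2C19 inhibition above a set limit at 5 µM in the primary screen, cut at about 50% in these data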;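 note: plate controls were negative control wells for no effect and 2.5 mM tranylcypromine positive control for full effect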
The depositor's hits bear a star; / = no result given. Compounds with a hit are over-represented: about 22% of the library has one in this group of screens.

SMILES	CYP2C9 activ	E-sel TNF inh	CYP2C19 act	F-actin modifier	CYP2C9 inh	CYP2C19 inh
Cc1cc(SCC(=O)OCC(=O)N2CCN(C(=O)c3ccco3)CC2)c(C)cc1Br	1.1	19	1.1	-45	-15	-6
O=C(O)CN(c1ccccn1)S(=O)(=O)c1ccccc1	0.6	-23	1.1	7	45	-14
Cn1c(=O)cc(SCC(=O)N2CCN(Cc3ccc4c(c3)OCO4)CC2)c2ccccc21	0.5	/	0.8	-16	52*	24
Cc1cc(Oc2ccc(=O)n(C)n2)nc(=S)[nH]1	/	-13	/	/	/	/
Cc1cccc(-c2noc(CN(C(=O)C34CC5CC(CC(C5)C3)C4)C(C)C)n2)c1	0.6	-9	1.1	3	38	-6
COc1ccc(-n2c(SCC(=O)Nc3ccc4c(c3)OCO4)nc3ccccc3c2=O)cc1	0.1	6	0.1	-4	91*	92*
O=C(c1cccs1)N1CCCC1	/	-11	/	1	/	/
CCOC(=O)c1c(NC(NC(C)=O)C(Cl)(Cl)Cl)sc(C(C)=O)c1C (stereo not given)	0.5	-35	0.6	-13	54*	38
Cc1cc(C)cc(N(CC(=O)NCc2ccco2)S(=O)(=O)c2c(C)noc2C)c1	0.3	/	0.2	-5	67*	82*
O=C(Nc1ccc(Cc2ccncc2)cc1)C1CC1	0.1	-12	0.2	-3	89*	84*
CCOc1cccc(NC(=O)C(Cc2cccs2)c2nn[nH]n2)c1 (stereo not given)	0.8	22	1	-4	18	-4
O=C(NCc1ccccc1)N1CCN(c2ccc(Cl)c(Cl)c2)CC1	0.8	71*	1	-29	22	-3
CC1CCN(C(=O)CN(C2CCCCC2)S(C)(=O)=O)CC1	1.1	-4	0.9	-2	-8	7
COc1ccc(N(C(=O)c2ccco2)C(C(=O)NC2CCCCC2)c2ccccc2)cc1 (stereo not given)	/	6	/	0	/	/
O=C1CC(c2ccccc2)n2nc(NC(=O)C3CCCO3)nc2N1 (stereo not given)	0.2	45*	0.1	/	79*	91*
O=C(CN1CCCCCC1)NCCc1ccc(F)cc1	0.8	1	0.3	45	15	66*
COc1cccc(C2=NOC(C(=O)Nc3cccc(C(C)=O)c3)C2)c1OC (stereo not given)	1.8	/	0.4	-9	-80	58*
CCN(CC)C(=O)C1CC(c2ccc(OC)cc2)=NO1 (stereo not given)	1	/	0.9	-4	5	9
Cc1ccc(OCc2nc(C#N)c(NCc3ccc4c(c3)OCO4)o2)cc1	0	36	0	-17	99*	98*
Cc1ccc(CNC(=O)C2CCC(CNc3c(N4CCOCC4)c(=O)c3=O)CC2)cc1 (stereo not given)	0.9	/	0.9	-15	14	8
Cn1c(=O)c2c(SCc3ccccn3)nc(CC(C)(C)C)nc2n(C)c1=O	0.2	6	0.9	16	82*	9
COc1cc(S(=O)(=O)NCC2CCCO2)c(OC)cc1Cl (stereo not given)	1	-19	0.3	1	2	66*
CCN(c1ccccc1)S(=O)(=O)c1cc([N+](=O)[O-])ccc1N	/	12	/	/	/	/
c1ccc2[nH]c(SCCN3CCOCC3)nc2c1	1	-12	0.4	/	3	59*
Cc1ccc(Cn2nnc3c(=O)[nH]c(C4CCN(S(=O)(=O)c5ccccc5)CC4)nc32)cc1	0.2	/	0.7	8	79*	31
SMILES	CYP2C9 activ	E-sel TNF inh	CYP2C19 act	F-actin modifier	CYP2C9 inh	CYP2C19 inh
CCCCNC(=O)c1onc(CSc2ccc(OC)cc2)c1C(=O)O	0.2	-4	1.1	35	80*	-12
Cn1cnnc1SCc1ccc(-c2ccc(Br)cc2)o1	0.4	1	0.1	5	56*	93*
Cc1ccc(NC(=O)CN2CCCCCC2)c(Br)c1	0.9	-88	0.2	/	14	80*
CCOc1ccc(-c2nnc(N3CCCCC3)c3ccccc23)cc1	0.6	/	0.6	9	44	39
COC(=O)c1cc(OC)c(OC)cc1NC(=O)Cc1cccs1	/	4	/	/	/	/
O=C(CSc1nc2ccccc2c(=O)n1CCCC(=O)N1CCCC1)NCc1ccco1	0.6	/	0.4	-13	43	65*
Cc1[nH]c2ccccc2c1SCC(=O)O	/	-5	/	10	/	/
CCNC(=O)COC(=O)c1cc(-c2ccc(OC)cc2)nc2ccccc12	0.4	/	0.8	22	61*	16
COc1cc2ccccc2cc1C(=O)NCC(c1cccs1)N(C)C (stereo not given)	/	-77	/	/	/	/
CCN(C(=O)Nc1ccccc1OC)c1c(N)n(Cc2ccccc2)c(=O)[nH]c1=O	1	-4	1	20	-2	-2
O=C(O)C1CCCCC1C(=O)Nc1cc(Cl)ccc1Cl (stereo not given)	0.9	-34	1.1	37*	12	-15
COc1ccccc1C(=O)N1CCc2ccccc21	1.1	/	0.8	7	-11	19
O=C1C2C(c3ccccc3)C=CC(c3ccccc3)C2C(=O)N1CCO (stereo not given)	0.3	/	0	5	74*	99*
CN(C)c1ccc(N2C(=O)CC(Sc3ccccc3C(=O)O)C2=O)cc1 (stereo not given)	/	12	/	/	/	/
Cc1nc2cc(-c3cccc(F)c3)nn2c(C)c1CCC(=O)NC(C)CCc1ccco1 (stereo not given)	0.1	9	0.1	5	91*	91*
COc1ccccc1NC(=O)Nc1c(C)n(C)n(-c2ccccc2)c1=O	1.2	18	1.2	-9	-18	-16
Cc1ccc(C)c(-c2cc(C(=O)Nc3nccs3)c3ccccc3n2)c1	0.5	-1	0.9	-4	49	12
CCCc1nnc(SCCSc2nnc(CCC)n2N)n1N	1.1	-5	1	10	-6	-1
NS(=O)(=O)c1ccc(CCNC(=O)CN2CCN(c3ccc(F)cc3)CC2)cc1	/	-28	/	/	/	/
NC(=O)c1ccsc1NC(=O)C1CCCN1S(=O)(=O)c1ccc(Cl)cc1 (stereo not given)	0.2	15	0.4	20	78*	61*
O=C(CCNS(=O)(=O)c1cccc2nonc12)NCCc1ccc(Cl)cc1	1.9	-17	0.3	/	-92	74*
CC(=O)N1C(=O)C2(C(C#N)=C(N)Oc3cc(C)oc(=O)c32)c2ccccc21 (stereo not given)	0.1	3	0.5	-13	88*	50
Cc1ccnc(N2CCC(C(=O)NCc3ccc4c(c3)OCO4)CC2)n1	0.3	/	0.6	-7	66*	45
COc1cc(C(=O)N2CCCN(c3nc4cc(C)ccc4cc3C#N)CC2)cc(OC)c1OC	0.8	/	0.8	/	22	22
CC1(C)CC(=O)C2=C(C1)Nc1ccccc1N=C2	/	1	/	-20	/	/
Cc1cc2nc(-c3ccc(SCC(=O)N4CCN(C(=O)c5ccco5)CC4)nc3)[nH]c2cc1C	0.2	-23	0.3	7	84*	72*
O=C(CSc1n[nH]c(-c2ccccc2)n1)NC(=O)NCc1ccco1	0.2	-26	0.2	-6	79*	83*
CCOc1cccc(C(=O)Nc2ccccc2OC(F)F)c1	0.7	5	0.4	10	33	56*
CCCCCSc1nnc(-c2cc(Br)ccc2N)c(=O)[nH]1	0.4	/	0.9	/	60*	11

Source: PubChem BioAssay (several laboratories)
